# Test results reported in PubChem BioAssay (EPA / NIEHS).
# Inconclusive results are not listed. Some structures have more than one record in an assay (separate samples or runs), and their calls can disagree. Calls of active or inactive are those of the source. The calls were made as follows, unless noted: active = hit-call score of the fitted dose curve at least 0.9, where 1 is the maximum; inconclusive = response in the unintended direction; inactive = score below 0.9.
# Experiments:
# [1] = STM_H9_OrnCyssISnorm_ratio: Stemina devTOX quickPredict H9 human embryonic stem cell (hESC)-based Assay for Ornithine (ORN):Cystine (CYSS) Ratio (AID 2283714)
# Procedure, shortened: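 Steps: H9 hESCs in pluripotent state dosed 72h, medium plus compound renewed every 24h; conditioned medium from the final 24h deproteinized in 40% acetonitrile; ORN and CYSS quantified by UPLC-HRMS with C13 spike-ins; ratio relative to vehicle.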
# [2] = ACEA_ER_AUC_viability: ACEA Biosciences xCELLigence Real-Time Cell Analysis on Estrogen Receptor Agonism for Viability (AID 2283782);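 also: continuous compound exposure with impedance area under curve over 80 h; hit means loss of impedance signal meaning reduced cell growth or viability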
# Procedure, shortened: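 T-47D; phenol red-free RPMI1640 + 10% CS-FBS; 8 conc., 1:4 serial, max 100 uM final, ≤0.5% DMSO; n = 2; continuous exposure; impedance monitored to 80 h post-dose; AUC vs DMSO.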
# [3] = system: Thyroperoxidase (TPO), gene 54314; assay: CCTE_Simmons_AUR_rTPO: CCTE's Amplex UltraRed Assay for Thyroperoxidase (TPO) Inhibition, Simmons Lab (AID 2283662);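 as to AC50: potency for loss of signal meaning inhibition of peroxidase activity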
# Procedure, shortened: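 Rat thyroid microsomes (5 ug protein) were incubated with test compound (8 concentrations, 5 nM–87.5 uM final, 0.5% DMSO), 25 uM Amplex UltraRed and 300 uM H2O2 in 200 mM phosphate buffer for 30 min at 37C in the dark; fluorescence read at 544/590 nm.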
# [4] = CCTE_Simmons_CellTiterGLO_HEK293T: Viability Assessment in CCTE's Assays for Thyroperoxidase (TPO) Inhibition, Simmons Lab (AID 2283665);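 as to AC50: cells exposed to compound for 24 h before readout; actives reduce ATP signal below DMSO vehicle meaning cytotoxicity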
# Procedure, shortened: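 HEK293T cells in DMEM with 1% FBS were dosed with 8 concentrations (5 nM–87.5 uM final, 0.5% DMSO) for 24 hr at 37C; ATP content was read by CellTiter-Glo luminescence, loss-of-signal versus DMSO, three biological replicates.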
# [5] = target: Luciferin 4-monooxygenase (Photinus pyralis) (UniProt P08659); assay: CCTE_Simmons_QuantiLum_inhib_2: CCTE's Firefly Luciferase Inhibition Assay, Simmons Lab (AID 2283767);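 as to AC50: potency for inhibitors that lower luciferase luminescence relative to DMSO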
# Chain of Luciferin 4-monooxygenase (Photinus pyralis) (P08659 whole entry, looked up): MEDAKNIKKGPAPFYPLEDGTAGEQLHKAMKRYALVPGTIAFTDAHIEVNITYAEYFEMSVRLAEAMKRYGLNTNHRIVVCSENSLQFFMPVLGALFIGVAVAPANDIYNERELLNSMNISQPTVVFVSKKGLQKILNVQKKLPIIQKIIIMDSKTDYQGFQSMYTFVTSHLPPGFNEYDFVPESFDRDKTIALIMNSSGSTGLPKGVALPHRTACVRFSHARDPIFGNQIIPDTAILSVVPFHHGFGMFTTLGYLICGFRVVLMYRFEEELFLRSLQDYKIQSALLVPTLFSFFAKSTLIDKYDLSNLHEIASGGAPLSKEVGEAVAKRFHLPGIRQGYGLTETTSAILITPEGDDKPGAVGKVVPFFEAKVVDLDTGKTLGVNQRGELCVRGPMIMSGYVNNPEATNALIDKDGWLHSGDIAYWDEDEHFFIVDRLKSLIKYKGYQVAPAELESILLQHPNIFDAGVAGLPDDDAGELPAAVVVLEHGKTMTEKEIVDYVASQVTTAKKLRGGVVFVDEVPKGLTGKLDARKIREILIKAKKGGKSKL
# Procedure, shortened: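 Recombinant firefly luciferase (5 ng/well, 200 mM potassium phosphate with 1 mg/ml BSA) was exposed to 8 concentrations from 5 nM to 87.5 uM (final, 0.5% DMSO) for 30 min at 37C in the dark. Loss of luminescence versus DMSO was read after injecting D-luciferin/ATP-analogue reagent.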
# [6] = ACEA_AR_antagonist_AUC_viability: ACEA Biosciences xCELLigence Real-Time Cell Analysis on Androgen Receptor Antagonism for Viability (AID 2283776);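 also: 22Rv1 human prostate cancer cells growing on impedance electrode plates; area under impedance growth curve at 80 h after dosing as viability; hits lower the growth signal relative to DMSO meaning cytotoxicity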
# Procedure, shortened: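 Impedance read-out (RT-CES): area under growth curve at 80 h post-dose, loss of signal scored vs DMSO baseline. 22Rv1 cells; 8-pt 1:4 series, top 100 uM final, ≤0.5% DMSO; biological duplicate.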
# [7] = CEETOX_H295R_MTT_cell_viability: Viability Assessment in the CeeTox HT-H295R MTT Assay (AID 2283718; active = hit-call score of the fitted dose curve at least 0.9, where 1 is the maximum; inactive = score below 0.9;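 as to AC50: curve fitted both ways so AC50 may mark viability loss or gain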)
# Procedure, shortened: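 MTT reduction (0.5 mg/ml, 4 h at 37 C; absorbance at 570 and 650 nm) gave viability as background-corrected percent change versus controls. H295R cells had 48 h forskolin (10 uM) prestimulation, then 48 h chemical exposure at 0.1% DMSO.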
# [8] = ACEA_AR_agonist_AUC_viability: ACEA Biosciences xCELLigence Real-Time Cell Analysis on Androgen Receptor Agonism for Viability (AID 2283775);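 as to AC50: viability read 80 hours after compound addition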
# Procedure, shortened: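 Read-out is area under the impedance curve at 80 h post-dose in 22Rv1 cells, with DMSO as baseline and signal loss taken as reduced viability. Compounds ran in duplicate from 100 uM final.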
# [9] = Tanguay_ZF_120hpf_TR_legacy: (Legacy) Oregon State University Tanguay Lab 120 Hour Post-fertilization zebrafish Assay for Touch Response (AID 2283667)
# Procedure, shortened: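 5D WT embryos; static exposure to 120 hpf, 28C, sealed/dark; DMSO 0.64% v/v final. TR scored present/absent; dead embryos excluded. Pos ctrl 5uM trimethyltin chloride.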
# [10] = CCTE_Padilla_ZF_144hpf_TERATOSCORE: (Legacy) CCTE's 144 Hour Post-fertilization zebrafish Assay Teratoscore, Padilla Lab (AID 2283679; active = hit-call score of the fitted dose curve at least 0.9, where 1 is the maximum; inactive = score below 0.9;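 also: zebrafish embryos with chorions exposed by immersion from 6-8 hpf to 5 dpf with daily renewal; teratogenicity score from eye scoring of death hatching and malformations at 144 hpf; higher score means more developmental defects relative to DMSO baseline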)
# Procedure, shortened: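 Larvae scored by eye at 144 hpf for death, hatching and malformations after a day in clean Hanks'. Before that, daily-renewed exposure at 80 uM (0.4% DMSO, 26C) from roughly 6-8 hpf through 5 dpf, 4 embryos per chemical.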
# [11] = Tanguay_ZF_120hpf_ActivityScore_legacy: (Legacy) Oregon State University Tanguay Lab 120 Hour Post-fertilization zebrafish Assay Score for Activity (AID 2283742)
# Procedure, shortened: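 Embryos are staged, enzymatically dechorionated at 4 hpf, placed individually at 6 hpf, then held in test chemical (0.64% DMSO) at 28C until 120 hpf. Mortality and malformations are scored by brightfield, with non-mortality endpoints skipped for dead embryos.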
compound,measurement,setting,value
CCOC(=O)C=Cc1ccccc1,AC50,[1],24.8 µM (active)
same,outcome,[2],inactive
O=C(O)CS,outcome,[3],inactive
same,outcome,[4],inactive
same,outcome,[5],inactive
same,outcome,[6],inactive
same,outcome,[2],inactive
CC(=O)C1=C(C)[C@@H]2C[C@@]3(C1)[C@H](C)CC[C@H]3C2(C)C,outcome,[1],inactive
same,AC50,[7],50 µM (active)
same,outcome,[8],inactive
same,outcome,[6],inactive
same,AC50,[2],88.1 µM (active)
CC1=CCC(=C(C)C)CC1,outcome,[3],inactive
same,outcome,[5],inactive
same,outcome,[8],inactive
O=c1cc(-c2ccc(O)cc2)oc2cc(O)cc(O)c12,AC50,[3],4.81 µM (active)
same,outcome,[4],inactive
same,AC50,[5],7.35 µM (active)
same,AC50,[8],12.7 µM (active)
same,AC50,[6],6.43 µM (active)
CCC(C)(C)C1CCC(=O)CC1,AC50,[3],39.3 µM (active)
same,outcome,[4],inactive
same,outcome,[5],inactive
same,outcome,[6],inactive
C[C@]12CC[C@@H]3c4ccc(O)cc4CC[C@H]3[C@@H]1CC[C@@H]2O,AC50,[3],4.86 µM (active)
same,outcome,[4],inactive
same,outcome,[9],inactive
same,AC50,[10],12 µM (active)
same,outcome,[7],inactive
same,outcome,[11],inactive
same,outcome,[5],inactive
same,AC50,[8],0.05 µM (active)
same,outcome,[8],inactive
same,AC50,[6],85.9 µM (active)
same,outcome,[6],inactive
CCCc1ccc(O)cc1,outcome,[3],inactive
same,AC50,[4],87.9 µM (active)
same,outcome,[7],inactive
same,outcome,[5],inactive
same,outcome,[8],inactive
same,outcome,[6],inactive
O=C(O)C1=NN(c2ccc(S(=O)(=O)O)cc2)C(=O)C1,AC50,[3],36.4 µM (active)
same,outcome,[5],inactive
same,AC50,[8],8.67 µM (active)
CCCCOCCOCCO,outcome,[9],inactive
same,outcome,[11],inactive
same,outcome,[8],inactive
same,outcome,[6],inactive
CNC(=C[N+](=O)[O-])NCCSCc1ccc(CN(C)C)o1,outcome,[8],inactive
same,outcome,[6],inactive
[Na+],outcome,[8],inactive
same,outcome,[6],inactive
CCC(C)COC(=O)CC(C)C (stereo not drawn),outcome,[8],inactive
CCCCCCCCCCCCN1CCOCC1,outcome,[7],inactive
same,AC50,[2],80.3 µM (active)
CCCCCC1C(=O)CCC1CC(=O)OC (stereo not drawn),outcome,[7],inactive
CC(C)(C)c1ccc(S)cc1,outcome,[8],inactive
OC[C@H]1O[C@@H](O[C@H]2[C@H](O)[C@@H](O)[C@H](O)O[C@@H]2CO)[C@H](O)[C@@H](O)[C@H]1O,AC50,[8],0.603 µM (active)
CC(C)N(c1ccccc1)C(C)C,outcome,[8],inactive
same,outcome,[6],inactive
CCCC(O)C(CC)CO (stereo not drawn),outcome,[8],inactive
CCCCCCCCCO,outcome,[8],inactive
CC1=CCC(C(C)(C)O)CC1 (stereo not drawn),outcome,[8],inactive
same,outcome,[6],inactive
CCNC(=S)NCC,outcome,[8],inactive
same,outcome,[6],inactive
CC1=CCC(C(C)C)=CC1,outcome,[8],inactive
CC(=O)OC(C)(C)C,outcome,[8],inactive
O=C(OCc1ccccc1)c1ccccc1O,outcome,[7],inactive
same,outcome,[8],inactive
same,outcome,[6],inactive
same,AC50,[2],94.3 µM (active)
COc1ccc(OC)cc1,outcome,[8],inactive
c1coc(CNc2ncnc3nc[nH]c23)c1,outcome,[7],inactive
same,outcome,[8],inactive
same,outcome,[6],inactive
OCCCO,outcome,[7],inactive
same,outcome,[2],inactive
